From PMC4336329 (PLoS ONE, 2015)
In all, about 310,000 compounds went through this assay and about 14,000 (4.5%) showed an effect of 50% or more. Effects have a minus sign here. Shown is part of a subset that was picked to be rich in strong results.

What follows are compounds tested against human ether-à-go-go-related gene (hERG) potassium channel (human, UniProt Q12809) (assay: primary screen, population patch clamp on CHO cells stably expressing hERG; higher = less effect of the substance).
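Also: peak tail current of the secondary pulse compared with the same well before compound.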

Sequence of human ether-à-go-go-related gene (hERG) potassium channel (Q12809 whole entry, looked up): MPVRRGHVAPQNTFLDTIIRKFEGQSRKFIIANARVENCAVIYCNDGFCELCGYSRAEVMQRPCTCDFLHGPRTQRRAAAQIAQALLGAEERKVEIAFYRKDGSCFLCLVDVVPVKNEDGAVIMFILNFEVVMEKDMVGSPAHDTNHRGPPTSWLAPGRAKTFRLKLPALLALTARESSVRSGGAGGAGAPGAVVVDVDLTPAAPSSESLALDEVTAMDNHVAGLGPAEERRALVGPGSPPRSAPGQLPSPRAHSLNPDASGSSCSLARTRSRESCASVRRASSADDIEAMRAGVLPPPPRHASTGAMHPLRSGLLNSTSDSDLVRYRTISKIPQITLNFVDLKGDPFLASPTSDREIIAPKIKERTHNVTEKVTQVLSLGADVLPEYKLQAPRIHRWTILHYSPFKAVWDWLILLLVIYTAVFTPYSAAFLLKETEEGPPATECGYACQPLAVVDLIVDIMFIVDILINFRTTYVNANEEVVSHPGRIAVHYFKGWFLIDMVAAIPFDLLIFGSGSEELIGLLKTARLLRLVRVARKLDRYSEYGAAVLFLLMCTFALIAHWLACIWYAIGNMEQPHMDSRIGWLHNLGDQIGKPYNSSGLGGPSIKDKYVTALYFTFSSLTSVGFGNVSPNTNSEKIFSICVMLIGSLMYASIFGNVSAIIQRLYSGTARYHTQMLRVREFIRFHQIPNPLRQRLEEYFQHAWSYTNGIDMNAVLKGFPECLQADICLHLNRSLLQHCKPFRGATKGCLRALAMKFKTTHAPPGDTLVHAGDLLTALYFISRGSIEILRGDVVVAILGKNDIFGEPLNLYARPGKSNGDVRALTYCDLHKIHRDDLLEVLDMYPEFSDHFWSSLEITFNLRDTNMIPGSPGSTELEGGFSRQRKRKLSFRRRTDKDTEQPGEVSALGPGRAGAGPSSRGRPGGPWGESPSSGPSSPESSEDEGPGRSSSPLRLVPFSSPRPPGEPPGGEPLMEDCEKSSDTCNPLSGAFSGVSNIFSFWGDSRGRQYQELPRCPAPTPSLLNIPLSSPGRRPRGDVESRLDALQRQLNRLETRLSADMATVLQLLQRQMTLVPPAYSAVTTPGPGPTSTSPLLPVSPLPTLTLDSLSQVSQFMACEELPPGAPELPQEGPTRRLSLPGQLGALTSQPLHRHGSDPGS

| Structure (SMILES) | hERG current change (%, negative = inhibition) at 10uM [%] |
| --- | --- |
| COc1ccc(C(CNC(=O)c2oc3ccc(C)cc3c2C)N2CCCCC2)cc1 (centres unmarked) | 6.26 |
| O=C(Nc1ccccc1SCC1CSc2nc3ccccc3c(=O)n21)c1ccccc1 (centres unmarked) | -67.7 |
| CN(Cc1ccccc1)S(=O)(=O)c1ccc(N2CCCC2=O)cc1 | -12.7 |
| O=C1CC(c2ccccc2)CC(O)=C1C=NCCN1CCN(C(=S)Nc2cccc(Cl)c2)CC1 (centres unmarked) | -39.4 |
| O=C(c1ccc2c3c(cccc13)CC2)C1CCCN(Cc2ccncc2)C1 (centres unmarked) | -51.5 |
| CCCCC(=O)NC1(C(F)(F)F)C(=O)Nc2c1c(=O)n(C)c(=O)n2C (centres unmarked) | -4.15 |
| Clc1ccc(-c2[nH]ncc2N=Nc2ccccc2)cc1 | 15.3 |
| O=C(NCC1CCCO1)c1ccc(COc2ccc(F)cc2)o1 (centres unmarked) | -5.59 |
| O=C(O)c1ccccc1NC(c1ccccc1)c1ccc(Cl)cc1 (centres unmarked) | 19.8 |
| Cc1cccc(-c2cc(C(=O)Nc3cccnc3)c3ccccc3n2)c1 | -21.2 |
| COc1ccc(OC)c(COC(=O)c2cc([N+](=O)[O-])ccc2N2CCOCC2)c1 | -18 |
| O=C(CCc1nnc2n(Cc3ccc(F)cc3)c(=O)c3ccccc3n12)NCCN1CCOCC1 | -20.3 |
| Cc1nc(NC(=O)CSc2nnc3ccccn23)c(Cl)cc1Cl | -3.58 |
| O=C(CCCNS(=O)(=O)c1cccc2nsnc12)N1CCCCC1 | 10.7 |
| Cc1ccc(SCC(=O)N2CCOCC2)cc1 | 4.71 |
| Cl.O=C(CN1CCN(c2ccc(F)cc2)CC1)N1CCC(Cc2ccccc2)CC1 | -30.3 |
| COc1ccccc1C(CNC(=O)c1ccc(-c2ccccc2Cl)o1)N1CCCC1 (centres unmarked) | -72.2 |
| O=C(NC1CCCN(Cc2ccc(Cl)cc2)C1)c1cnc2ccccn2c1=O (centres unmarked) | -21.8 |
| CCC1CCCCN1CCCNC(=O)CCNC(=O)Cn1cnc2ccccc2c1=O (centres unmarked) | -0.683 |
| COc1ccc(NC(=O)CNc2cc(C)ccc2C)cc1S(=O)(=O)N1CCOCC1 | -8.85 |
| CN1CCN(CCCOc2ccc(-c3ccccc3)cc2)CC1.Cl | -69.1 |
| COc1ccc(C2=CC(c3ccc(Cl)cc3)n3cnnc3N2)cc1OC (centres unmarked) | -52 |

| Structure (SMILES) | hERG current change (%, negative = inhibition) at 10uM [%] |
| --- | --- |
| CN1CCC(OC(=O)COc2ccc(C(C)(C)C)cc2)CC1.Cl | -28.7 |
| Cc1c(OC(C(=O)O)c2ccccc2)ccc2c1oc(=O)c1ccccc12 (centres unmarked) | 17.3 |
| O=C(NCc1cccnc1)NC1CC(=O)N(c2ccc3c(c2)OCCO3)C1 (centres unmarked) | -0.536 |
| CCc1cc(C(=O)OC)c(NC(=O)CC2SC(N)=NC2=O)s1 (centres unmarked) | -6.56 |
| CCn1c(SCC(=O)N/N=C/c2ccc(O)c(OC)c2)nc2ccccc21 | 2.36 |
| O=C(c1cccc(S(=O)(=O)N2CCCCC2)c1)N1CCN(c2ccccc2)CC1 | -73.1 |
| COc1ccc(S(=O)(=O)N2CCC(C(=O)NCCCc3ccccc3)CC2)cc1 | -35.9 |
| CCN(Cc1ccncc1)C(=O)c1cc(COc2ccc(C)c(C)c2)on1 | -69.5 |
| CC1CC(C)CN(c2ncnc3c2cnn3-c2ccc(Cl)cc2)C1 (centres unmarked) | 3.17 |
| CCCCN(C)CCC(=O)Nc1ccc2c(c1)CCC2.Cl | -7.46 |
| Cc1ccc2nsnc2c1S(=O)(=O)N1CCN(CCc2ccccc2)CC1 | -42.6 |
| Cn1c(Sc2ccc(C(F)(F)F)cc2[N+](=O)[O-])nnc1-c1ccccc1 | -62.8 |
| O=C(CCc1nc(-c2ccccc2Cl)no1)NC1CCCCC1 | 10.6 |
| Cc1cc(C(C)(C)C)ccc1OCCN(C)C | -7.47 |
| COc1cc(C(=O)N(C)CC2CCN(CCc3cccc(C(F)(F)F)c3)CC2)ccc1C | -78.8 |
| O=C(CC12CC3CC(CC(C3)C1)C2)N1CCOCC1 | -1.47 |
| COc1ccc2c(c1)[nH]c1c(C)nccc12.Cl | -28 |
| CCc1nnc(NC(=O)CSc2nnc(C(C)NC(=O)c3ccccc3)n2C)s1 (centres unmarked) | 29.3 |
| CCCC(C(=O)OCCN(CC)CC)(c1ccccc1)c1ccccc1.Cl | -53.9 |
| CC(C)N(CCc1ccncc1)C(=S)Nc1ccc(F)c(Cl)c1 | -71.7 |
| CC(=O)NCCn1c(SCC(=O)OCc2ccccc2)nc2ccccc2c1=O | -60.2 |
| O=C(NCc1cccc(C(F)(F)F)c1)c1cccc(Cl)c1Cl | 10.5 |

| Structure (SMILES) | hERG current change (%, negative = inhibition) at 10uM [%] |
| --- | --- |
| OCCC1CN(Cc2ccc3c(c2)CCO3)CCN1C1CCCC1 (centres unmarked) | -12.7 |
| O=C(CN(Cc1ccc(Cl)cc1)C(=O)CN1C(=O)COc2ccccc21)NC1CCCC1 | 15 |
| Cc1nc2cc(-c3cccc(F)c3)nn2c(C)c1CCC(=O)NC(C)CCc1ccco1 (centres unmarked) | -70.6 |
| C/C(=N\N=C1\NC(=O)CC(C(=O)O)S1)c1ccc(F)cc1 (centres unmarked) | 0.193 |
| O=C(CCCOc1ccc(Cl)cc1Cl)NCCCn1ccnc1 | -62.5 |
| CC(=O)c1cccc(CN2CCCC(CCC(=O)NCc3ccc(F)c(F)c3)C2)c1 (centres unmarked) | -74.7 |
| Cc1ccc(/C=N/NC(=O)c2cc(C)oc2C)cc1 | 4.58 |
| NC(=O)C1(N2CCCCC2)CCN(C(=O)CSc2nc3ccccc3o2)CC1 | -4.85 |
| O=C(Nc1cccc(-n2cnnn2)c1)c1cccnc1 | 4.53 |
| O=C(NCc1nnc(SCC(=O)N2CCN(c3ccccc3)CC2)o1)c1ccc(F)cc1 | -5.96 |
| S=C(Nc1ccccc1Cl)NC1CC2CCCC(C1)N2C1CC1 (centres unmarked) | -23.8 |
| N/C(Cc1ccc([N+](=O)[O-])cc1)=N\OC(=O)Cc1ccccc1 | -50.7 |
| COc1cccc(-n2c(SCC(N)=O)nc3c([nH]c4ccccc43)c2=O)c1 | -0.054 |
| COc1ccc(N2CCN(c3ncnc4scc(-c5ccccc5)c34)CC2)cc1 | 18.6 |
| O=C(COC(=O)c1ccccn1)Nc1ccccc1OC(F)F | 6.71 |
| CCOC(=O)C1CCCN(C(=O)c2cc(Nc3ccc(OC)cc3)nc3ccccc23)C1 (centres unmarked) | -15 |
| Cc1ccc(N2CC(NC(=O)C(=O)c3c(C)[nH]c4ccccc34)CC2=O)cc1 (centres unmarked) | -47.8 |
| CCOC(=O)c1cnn(Cc2ccccc2Cl)c1N | -11 |
| CCOc1ccc(CNC(=O)C(C)n2nc(C)c3c(C)n(-c4ccccc4)nc3c2=O)cc1 (centres unmarked) | -16.1 |
| CCOc1ccc(CN2CCNC(=O)C2CC(=O)NCCCC2CCCC2)cc1 (centres unmarked) | -34.1 |
| O=C(CSc1nnc(-c2ccccn2)n1-c1ccccc1)Nc1ccc2c(c1)OCO2 | 1.81 |
| COc1cc(S(=O)(=O)NCc2ccc3c(c2)OCO3)ccc1Cl | -26.1 |

| Structure (SMILES) | hERG current change (%, negative = inhibition) at 10uM [%] |
| --- | --- |
| OC(CN1CCN(C(c2ccccc2)c2ccccc2)CC1)c1ccccc1 (centres unmarked) | -30.8 |
| CCN1CCN(S(=O)(=O)c2ccc(Cl)c(C(=O)Nc3ccc(C(=O)N(CC)CC)cc3)c2)CC1 | 0.597 |
| O=C(c1ccc(Oc2ccc([N+](=O)[O-])cc2Cl)cc1)N1CCCC1 | -32.2 |
| CN(C)C/C=C(\c1ccc(Br)cc1)c1cccnc1.Cl.O | -63.7 |
| CC(C)COC(=O)N1CC(O)CC1C(=O)O (centres unmarked) | 25.3 |
| Cc1ccccc1NC(=O)CN1CCC(C(=O)c2ccc3c(c2)OCCO3)CC1 | -44.5 |
| CCCC(C)NCC(=O)Nc1ccccc1-c1ccccc1.O=C(O)C(=O)O (centres unmarked) | -21.5 |
| COc1ccc(/C=N/NC(=O)c2ccccc2O)cc1CN1CCOCC1 | -12.8 |
| O=C(COC(=O)C1CC(=O)N(Cc2ccccc2)C1)Nc1ccc(Cl)cc1F (centres unmarked) | 48 |
| COc1ccc(NC(C)=[N+](C)CCNS(=O)(=O)c2ccc(Cl)cc2)cc1Cl.[I-] | -69.5 |
| Cc1ccc(CONC(=O)c2ccc(OC(F)F)cc2)cc1 | -30.9 |
| O=[N+]([O-])c1ccc(C[n+]2c(-c3ccccc3)cc(-c3ccccc3)cc2-c2ccccc2)cc1.[O-][Cl+3]([O-])([O-])[O-] | -25.8 |
| Cl.N=c1sccn1CC(=O)Nc1ccc2c(c1)CCC2 | -14.1 |
| COc1ccc(C2=NOC(C(=O)N3CCN(C(=O)c4ccco4)CC3)C2)cc1OC (centres unmarked) | 0.127 |
| Cc1ccc(S(=O)(=O)c2nc(-c3ccccc3)oc2N2CCC(C(N)=O)CC2)cc1 | -26.3 |
| Cc1sc2ncnc(NCC3(N4CCOCC4)CCCCC3)c2c1C | -71.1 |
| COC(=O)C1C2CCC(C2)C1C(=O)OCC(=O)c1ccc(C)cc1 (centres unmarked) | -19.5 |
| CN(Cc1ccccc1)S(=O)(=O)c1ccc(NS(=O)(=O)Cc2ccccc2)cc1 | 0.139 |
| CC(=O)N1CCN(CC(=O)Nc2sccc2C#N)CC1 | 17.8 |
| Cc1ccc(S(=O)(=O)N(C)C)cc1-n1c(SCC(=O)Nc2ccc(F)c(F)c2F)nc2ccccc2c1=O | 8.58 |
